High-throughput results from PubChem.
SUMO Mot1 rescue: inhibitors of SUMOylation pathway: yeast Mot1-301 growth rescue. 1% of 320,000 active. S. cerevisiae Mot1-301 growth rescue, ATP luminescence, 38.5C; percent above DMSO median, 100 means doubled. AID 2716. growth rescue, % at 18.8 µM;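 active = every valid replicate shows activation above 250% relative to neutral control wells; inactive = the rest, any valid replicate at or below 250%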;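 also: OY570 slx delta 5 strain wells were the positive control but not used for scaling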
PolyA inhibitor: blocks polyadenylation in yeast reporter cells; S. cerevisiae SKY197-pL101 polyadenylation reporter, beta-gal luminescence; efflux-impaired pdr1/pdr3 knockout yeast; score 100 = 6 SD above DMSO; activity score, % at 12 µM; 0.02% of 300,000 active;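 active = lowest replicate activity score at least 50, where 100 means six control SD above control mean; inconclusive = lowest score under 50 but half or more replicates reach 50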;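 also: yeast exposed to compound for 9 h at 30 °C; higher score means more reporter readthrough which indicates perturbed polyadenylation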
NLRP3 yeast inh: NALP3 inhibition in yeast; 0.39% of 330,000 active; Yeast reconstituted NLRP3/ASC/caspase-1, beta-gal luminescence, 24 h; inhibition, % at 10 µM;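 active = inhibition of 50% or more; inactive = inhibition below 50%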;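 also: plate controls were induced DMSO wells for no effect and uninduced yeast grown without galactose for full effect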
NALP1 yeast inh: blocks the NALP1 inflammasome reconstituted in yeast | S. cerevisiae NALP1/ASC/caspase-1 growth, X-gal OD620, 72 h | inhibition, % at 10 µM | 0.61% of 280,000 active; in the data active = inhibition mostly above about 24%, no sharp cut-off; inactive = mostly below about 32%
NALP3 confirm: NALP3 inhibition confirmation in yeast; shares compounds with NLRP3 yeast inh; yeast expressing human NALP3, luminescence; inhibition, % at 10 µM; 81% of 1,300 active; AID 435006; in the data active = inhibition above about 48%
Casp1-ASC yeast: caspase-1-ASC yeast counter-screen hit; inhibition, % at 10 µM; 66% of 1,000 active; shares compounds with NLRP3 yeast inh; yeast expressing Caspase-1-ASC, luminescence counter screen
NALP3 retest: retest-confirmed inhibitor of NALP3 in yeast. 53% of 1,000 active. yeast expressing human NALP3, luminescence read-out. shares compounds with NLRP3 yeast inh. inhibition, % at 10 µM
An asterisk follows results filed as active; ? = inconclusive; . = not tested or not shown. A selection: hits, their analogues and other compounds. The true share with any hit is near 1.8%. Rule as the data show it, unless noted: active = inhibition above about 50%; inactive = the rest.

SMILES | SUMO Mot1 rescue | PolyA inhibitor | NLRP3 yeast inh | NALP1 yeast inh | NALP3 confirm | Casp1-ASC yeast | NALP3 retest
O=C(CSc1cccc2cccc(Cl)c12)NCc1cccs1 | 60.9 | -28.5 | 51.6* | 36.6 | 64.6* | 45.0 | 31.4
COC(=O)c1sccc1NC(=S)N1CCC(C(N)=O)CC1 | -25.2 | 7.2 | 1.3 | -13.3 | . | . | .
CCCCCC(=O)N1CCN(CCN=CC2=C(O)CC(c3cccs3)CC2=O)CC1 (stereo unspecified) | -23.4 | -22.1 | 50.6* | -6.5 | 64.8* | 54.9* | 44.2
Cc1ccc(C(=O)c2coc3ccc(O)cc23)cc1 | -0.7 | 1.7 | 65.2* | 24.4 | 65.7* | 49.8 | 47.5
CCCCOc1ccc(-c2csc(N)n2)cc1[N+](=O)[O-] | 120.8 | -12.2 | 57.0* | -16.0 | -13.1 | . | .
c1ccc2nc(-c3nc4ccccc4[nH]3)ccc2c1 | -35.3 | -21.4 | 53.2* | 13.6 | 67.2* | 41.6 | 41.6
COc1ccc(/C=C/C(=O)c2ccc([N+](=O)[O-])o2)cc1OC | 60.3 | 7.5 | 50.2* | . | 53.8* | 80.0* | 57.8*
Nc1c(-c2ccccc2)cnn1-c1cccc(Cl)c1 | 22.9 | 8.5 | 50.3* | 25.6 | 76.0* | 59.2* | 54.5*
Cc1ccccc1-c1cc2c(nn1)-c1ccccc1C2=O | -31.1 | -22.6 | 60.6* | 16.7 | 55.0* | 25.8 | 35.8
C[C@H](CO)N1C[C@H](C)[C@@H](CN(C)S(=O)(=O)c2ccc(F)cc2)Oc2ccc(NC(=O)Cc3cn(C)c4ccccc34)cc2C1=O | 13.7 | . | 20.7 | . | . | . | .
CCOc1ccc(-n2c(-c3ccccc3)c[nH]c2=S)cc1 | 4.8 | -10.9 | 58.8* | -5.7 | 58.2* | 22.4 | 24.6
CCOc1ccccc1N(C(=O)CNS(=O)(=O)c1ccccc1)C(CC)C(=O)NCc1ccco1 (stereo unspecified) | 107.0 | -11.6 | 21.8 | 28.9 | . | . | .
CCc1ccc(CN2CCN(S(=O)(=O)Cc3ccccc3)CC2)cc1 | 8.5 | 13.8 | 38.3 | 36.6 | . | . | .
CCCCCCCCCCCCCCCC[N+](C)(C)CCN(Cc1ccc(OC)cc1)c1ncccn1 | -37.2 | . | 52.4* | . | 20.7 | . | .
COc1ccc(-c2cn(Cc3cccc(OC)c3)nn2)cc1 | -12.8 | 12.8 | 30.2 | 25.2 | . | . | .
CCC1Nc2ncnc(N3CCN(c4ccccn4)CC3)c2N(Cc2ccc(Br)cc2)C1=O (stereo unspecified) | -19.6 | . | 55.7* | . | 69.6* | 48.4 | 65.7*
O=C(NCC1CCCO1)NC12CC3CC(CC(C3)C1)C2 (stereo unspecified) | 12.0 | 7.6 | 9.8 | 23.2 | . | . | .
Cc1ccc(-c2cnc3c(Cl)c(C)nn3c2)cc1 | -9.9 | -22.8 | 21.5 | 8.9 | . | . | .
COc1ccc(C(=O)N2CCN(c3ccccc3OC)CC2)cc1 | 1.7 | 5.1 | 2.7 | 11.8 | . | . | .
O=C(CCS(=O)(=O)c1ccccc1)N(CCCN1CCOCC1)c1nc2c(F)cccc2s1 | -9.9 | -9.9 | 56.6* | . | 71.6* | 42.6 | 52.6*
Cc1ccc(C(=O)Nc2ccccc2C(=O)NCc2ccccc2)cc1 | . | -30.8 | 23.0 | 14.7 | . | . | .
Cn1nc(C(F)(F)F)c(-c2ccc(Br)cc2)c1NC(=O)C1CCC1C(=O)O (stereo unspecified) | -11.1 | -16.1 | 7.5 | . | . | . | .
CCCOc1ccc(-c2cn3ccccc3n2)cc1 | -2.7 | -23.0 | 72.4* | 4.9 | 56.1* | 88.0* | 76.2*
COc1ccc(CCNC(=O)CCNC(=O)c2ccco2)cc1 | 0.6 | 4.7 | -6.2 | 17.1 | . | . | .
CCn1c(C)csc1=NC(=O)c1ccccc1 | 8.3 | -0.3 | 53.4* | -3.5 | 60.6* | 47.9 | 43.7
SMILES | SUMO Mot1 rescue | PolyA inhibitor | NLRP3 yeast inh | NALP1 yeast inh | NALP3 confirm | Casp1-ASC yeast | NALP3 retest
COc1ccccc1NC(=O)CCc1nc2ccccc2s1 | 227.3 | 1.6 | 28.9 | 5.9 | . | . | .
CCCCCCCCNC(C)C(O)c1ccc(SC(C)C)cc1 (stereo unspecified) | -42.6 | -17.7 | 67.4* | 78.5* | 64.0* | 52.3* | 63.8*
COc1cc(CNC2CCCC2)cc(Cl)c1OCc1ccc(F)cc1 | 22.0 | 1.3 | 18.6 | 36.4 | . | . | .
CCOC(=O)c1ccc(NC(=O)N2CCOCC2)cc1 | -0.4 | -7.0 | -7.6 | 6.2 | . | . | .
O=C(CCc1nc2ccccc2[nH]c1=O)OCC(=O)c1ccc(Cl)cc1 | -18.2 | -3.1 | 16.4 | -22.2 | . | . | .
C#CCOc1ccc2c3c(c(=O)oc2c1)CCCC3 | -11.0 | -14.9 | 59.0* | 23.6 | 61.8* | 60.0* | 35.3
COCc1c(C(=O)OCC(=O)c2ccc[nH]2)oc2ccccc12 | 22.0 | . | 13.9 | . | . | . | .
C#CCOc1c(Br)cc(/C=C2/C(=O)ON=C2C)cc1OCC | 3.2 | -34.5 | 10.5 | 10.2 | . | . | .
